Experimental data taken from the supplement of paper PMC13380429.

System: Vero E6 infected with SARS-CoV-2
Assay: inhibition of SARS-CoV-2 cytopathic effect; higher = more antiviral protection, active = above 15
Details: 48 h

Measured: inhibition of SARS-CoV-2 cytopathic effect

CC1(C)CC(=O)c2c(C(F)(F)F)nn(-c3ccc(C(N)=O)c(N[C@H]4CC[C@H](OC(=O)CN)CC4)c3)c2C1
inactive: 1 nM -1.61% | 8.33 nM 1.43% | 100 nM 2.1% | 833.33 nM -2.15% | 10000 nM -0.73%

O=C(NCc1ccc(OC(F)(F)F)cc1)C1c2ccccc2C(=O)N1C1CCOCC1 (stereo not given)
inactive: 1 nM -3.69% | 8.33 nM -4.75% | 100 nM -1.62% | 833.33 nM -1.7% | 10000 nM 2.59%

CC(C)Oc1cccc(-n2c(CCc3c[nH]c4ccc(Br)cc34)nc3ccccc3c2=O)c1
inactive: 1 nM -1.06% | 8.33 nM 2.18% | 100 nM 2.14% | 833.33 nM 0.14% | 10000 nM 0.06%
